Source: PubChem BioAssay
Pf apPOL block = Pf-apPOL DNA polymerase inhibition | Recombinant Pf-apPOL, molecular beacon fluorescence, 1.5 h | AID 1794808 | inhibition, % at 10 µM | 0.25% of 210,000 active
mHTT CaM bind = mHTT-calmodulin interaction abrogation. 3.6% of 190,000 active. inhibition, % at 15 µM. AlphaScreen His-mHTT/GST-CaM binding, luminescence. AID 1671202;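 note: 0% = both proteins with DMSO and 100% = one protein alone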
* marks the source's active call; other numbers are inactive results; / = not tested or not shown; ! = not active in a repeat. Rows were chosen to be rich in hits. Some 3.6% of all compounds tested hit in one or more screens of this group. Cut-off read from the data, not from the text of the source: active = inhibition above about 50%; inactive = the rest.

SMILES	Pf apPOL block	mHTT CaM bind
CCN1CCN(c2ccc(NC(=O)c3ccc(Cl)cc3)cn2)C1=O	-3	-3
COc1ccc(C2=NC3(CCCCC3)N(CC(=O)Nc3cccc(Cl)c3)C2=O)cc1	-2	38
CC(=O)Nc1ccc2c(c1)C1C=CCC1C(C(=O)O)N2 (stereo unspecified)	-10	89*
C=CCOc1ccccc1/C=C1/C(=O)N(c2ccc(Cl)c(Cl)c2)N=C1C	20	1
Cc1ccccc1-n1nc2c(c1NC(=O)C13CC4CC(CC(C4)C1)C3)CSC2	-7	0
O=C(CN1C(=O)C(c2ccccc2)=NC12CCCCCC2)Nc1ccc(Cl)cc1	-7	100*
COc1ccc(N2CC34C=CC(O3)C(C(=O)OC(C)C)C4C2=O)cc1 (stereo unspecified)	-1	8
CC1=NN(c2cccc(Br)c2)C(=O)/C1=C/c1ccc(N(C)C)cc1	-5	24
O=C(Nc1ccc2c(c1)OCO2)C1CCCN(c2ncnc3c2nc2n3CCCCC2)C1 (stereo unspecified)	0	38
Cn1nc(C(=O)NCc2ccc(F)cc2)c2c1CCN(C(=O)c1ccco1)C2	-5	18
COc1ccc(C2Nc3ccccc3C3C=CCC32)cc1[N+](=O)[O-] (stereo unspecified)	0	86*
CCC(C(=O)O)N1C(=O)C(=Cc2cc(OC)ccc2OC)SC1=S (stereo unspecified)	-16	19
O=C(/C=C/c1ccc(-c2ccccc2[N+](=O)[O-])o1)c1ccco1	-4	71*
CCCC(=O)NC(c1ccc(OC)cc1)c1cc(Cl)c2cccnc2c1O (stereo unspecified)	11	25
O=[N+]([O-])CC(c1ccc2c(c1)OCO2)c1c[nH]c2ccccc12 (stereo unspecified)	-6	20
COCCCNC(=O)C1CCN(Cc2cc3ccccc3n2Cc2ccccc2C)CC1	2	64*
CCCNC(=O)c1cnc2c(c(C)nn2C)c1Nc1ccc(C)cc1	-2	4
CCN1CCN(C(=O)Cn2cc(C)sc2=NC(=O)c2cccc(Cl)c2)CC1	0	13
NCCN1C(=O)S/C(=C\c2ccc(F)c(Oc3ccccc3)c2)C1=O	-14	71*
C=CCn1c(SCC(=O)c2ccc(F)cc2)nnc1-c1cccs1	-8	0
CCN1c2cc(C)ccc2-n2cccc2C12CCN(C(=O)c1ccc(OC)cc1)CC2	-3	94*
CSc1nc2ccccc2n1CC(=O)Nc1ccc(F)cc1	-1	-1
COc1ccc(NC(=O)c2c(NC(=O)c3cccnc3)sc3c2CCC3)cc1	2	0
Cc1ccc(NC(=O)Cc2nc(-c3ccccn3)n[nH]2)cc1F	-12	69*
COc1ccccc1C1CC(c2ccc(F)cc2)=NN1C(=O)CN1CCCCC1 (stereo unspecified)	0	100*
SMILES	Pf apPOL block	mHTT CaM bind
C=CCNC(=O)c1c[nH]c2ccc(S(=O)(=O)N(C)c3ccc(Br)cc3)cc2c1=O	-6	55*
COc1ccc(N(C)S(=O)(=O)c2ccc(Cl)cc2)cc1	-4	-32
O=C(CN1N=C(c2ccc(Cl)cc2)CCC1=O)NCCc1ccc(Cl)cc1	-15	42
COc1cccc(NC(=O)N2CC3CCCN3c3ccccc32)c1 (stereo unspecified)	-3	73*
O=[N+]([O-])c1cccc2c1NC(c1ccc(Br)cc1)C1CC=CC21 (stereo unspecified)	1	82*
CCOC(CNC(=O)c1ccc2c(c1)ncn2-c1cc(Cl)ccc1OC)OCC	-4	53*
CCc1n[nH]c(CC)c1NC(=O)c1cccc(OC)c1	2	-8
COc1ccccc1-c1cc(C(=O)N2CCN(S(=O)(=O)C3CC3)CC2)[nH]n1	-11	-9
Cc1ccc(/C=C2/SC(=Nc3ccccc3)NC2=O)c(C)c1	-2	11
N#Cc1cccc(C(=O)N2CCCn3nc(-c4ccc(Cl)cc4)cc3C2)c1	0	55*
O=c1/c(=C/c2cc(Br)ccc2O)sc2nc3ccccc3n12	-8	5
COc1ccc(C(Nc2ccccn2)c2ccc3ccc(C)nc3c2O)cc1C (stereo unspecified)	-6	81*
Cc1cccc(C)c1NC(=O)Cn1nc(N2CCC(C)CC2)c2ccccc2c1=O	-5	2
O=c1[nH]c2ccc(Cl)cc2c(-c2ccccc2)c1N1CCN(Cc2ccc3c(c2)OCO3)CC1	-2	100*
O=C(NC1CCN(C(=O)c2ccccc2)C1)C1CCCC1 (stereo unspecified)	2	5
CN1C(=O)C(O)(CC(=O)c2ccccn2)c2cc(Br)ccc21 (stereo unspecified)	-6	2
O=C1CC(c2ccccc2)CC2=C1C(c1ccc(Cl)cc1)Nc1ccccc1N2 (stereo unspecified)	10	45
Cc1sc(NC(=O)c2ccco2)c(C(c2cccnc2)N2CCN(c3ccccc3)CC2)c1C (stereo unspecified)	12	18
O=c1ccc2c(Cl)cc(Cl)c(O)c2[nH]1	-3	12
C=CCOc1ccc(C(=O)Nc2ccccn2)cc1	-5	-7
Fc1ccccc1C1C2=C(Nc3ncnn31)c1cc(Cl)ccc1OC2c1ccncc1 (stereo unspecified)	1	21
O=C1OC(c2ccccc2Cl)=N/C1=C\C=C\c1ccccc1	-1	53*
